Laboratory results: the supplement of paper PMC7724964

T1: DYNLL2 1-89 Dynein_light (domain begin residue: 1, domain end residue: 89), Q96FJ2
T1 chain: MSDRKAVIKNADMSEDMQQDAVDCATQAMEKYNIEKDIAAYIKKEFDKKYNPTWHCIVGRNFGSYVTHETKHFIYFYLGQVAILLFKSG

T2: FKBP3 109-224 FKBP_C (domain begin residue: 109, domain end residue: 224), Q00688
T2 chain: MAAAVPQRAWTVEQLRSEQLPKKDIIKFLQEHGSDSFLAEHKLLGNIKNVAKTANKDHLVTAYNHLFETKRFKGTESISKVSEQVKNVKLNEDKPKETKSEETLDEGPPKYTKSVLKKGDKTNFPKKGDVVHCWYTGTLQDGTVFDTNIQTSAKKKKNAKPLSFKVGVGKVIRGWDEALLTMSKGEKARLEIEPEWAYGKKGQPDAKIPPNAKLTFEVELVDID

T3: ESRRG 219-458 Hormone_recep (domain begin residue: 219, domain end residue: 458), P62508
T3 chain: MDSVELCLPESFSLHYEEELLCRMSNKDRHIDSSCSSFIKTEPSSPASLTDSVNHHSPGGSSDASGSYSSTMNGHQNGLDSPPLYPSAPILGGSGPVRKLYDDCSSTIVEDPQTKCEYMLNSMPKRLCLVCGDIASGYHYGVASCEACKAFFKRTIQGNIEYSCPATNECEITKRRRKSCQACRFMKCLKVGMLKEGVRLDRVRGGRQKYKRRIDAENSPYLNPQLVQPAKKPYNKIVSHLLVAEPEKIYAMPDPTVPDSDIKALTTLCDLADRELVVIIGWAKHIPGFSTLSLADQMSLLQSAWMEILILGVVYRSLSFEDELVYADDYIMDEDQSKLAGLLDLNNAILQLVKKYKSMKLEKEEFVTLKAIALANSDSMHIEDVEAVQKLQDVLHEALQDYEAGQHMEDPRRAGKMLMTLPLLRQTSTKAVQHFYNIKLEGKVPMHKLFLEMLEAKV

T4: ESRRA 179-423 Hormone_recep (domain begin residue: 179, domain end residue: 423), P11474
T4 chain: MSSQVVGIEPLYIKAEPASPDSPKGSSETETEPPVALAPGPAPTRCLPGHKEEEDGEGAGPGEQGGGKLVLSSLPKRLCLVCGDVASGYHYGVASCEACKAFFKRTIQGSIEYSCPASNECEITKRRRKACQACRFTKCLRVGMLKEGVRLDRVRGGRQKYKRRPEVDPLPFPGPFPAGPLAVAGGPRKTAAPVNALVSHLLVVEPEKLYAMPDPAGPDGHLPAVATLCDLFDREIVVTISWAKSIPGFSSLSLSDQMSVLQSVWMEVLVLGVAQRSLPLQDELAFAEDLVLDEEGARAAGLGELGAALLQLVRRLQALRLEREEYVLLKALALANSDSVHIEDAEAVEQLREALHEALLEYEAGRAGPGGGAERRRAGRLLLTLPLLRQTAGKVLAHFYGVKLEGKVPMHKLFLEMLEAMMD

T5: ENAH 9-116 WH1 (domain begin residue: 9, domain end residue: 116), Q8N8S7
T5 chain: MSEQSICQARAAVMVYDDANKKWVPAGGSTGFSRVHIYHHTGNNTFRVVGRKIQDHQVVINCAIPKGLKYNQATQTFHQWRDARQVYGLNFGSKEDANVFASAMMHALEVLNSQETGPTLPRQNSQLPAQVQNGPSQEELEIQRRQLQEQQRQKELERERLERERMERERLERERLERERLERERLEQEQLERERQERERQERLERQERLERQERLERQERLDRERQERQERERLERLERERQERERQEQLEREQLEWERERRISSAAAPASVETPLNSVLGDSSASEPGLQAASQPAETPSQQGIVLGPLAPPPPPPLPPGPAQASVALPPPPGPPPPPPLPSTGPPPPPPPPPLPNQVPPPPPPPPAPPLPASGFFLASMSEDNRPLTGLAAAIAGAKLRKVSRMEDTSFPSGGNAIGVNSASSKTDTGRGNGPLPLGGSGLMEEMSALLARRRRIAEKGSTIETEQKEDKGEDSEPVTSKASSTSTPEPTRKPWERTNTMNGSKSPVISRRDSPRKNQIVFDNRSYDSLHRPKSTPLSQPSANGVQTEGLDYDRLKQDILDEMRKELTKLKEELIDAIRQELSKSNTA

T6: EEF1A2 240-332 GTP_EFTU_D2 (domain begin residue: 240, domain end residue: 332), Q05639
T6 chain: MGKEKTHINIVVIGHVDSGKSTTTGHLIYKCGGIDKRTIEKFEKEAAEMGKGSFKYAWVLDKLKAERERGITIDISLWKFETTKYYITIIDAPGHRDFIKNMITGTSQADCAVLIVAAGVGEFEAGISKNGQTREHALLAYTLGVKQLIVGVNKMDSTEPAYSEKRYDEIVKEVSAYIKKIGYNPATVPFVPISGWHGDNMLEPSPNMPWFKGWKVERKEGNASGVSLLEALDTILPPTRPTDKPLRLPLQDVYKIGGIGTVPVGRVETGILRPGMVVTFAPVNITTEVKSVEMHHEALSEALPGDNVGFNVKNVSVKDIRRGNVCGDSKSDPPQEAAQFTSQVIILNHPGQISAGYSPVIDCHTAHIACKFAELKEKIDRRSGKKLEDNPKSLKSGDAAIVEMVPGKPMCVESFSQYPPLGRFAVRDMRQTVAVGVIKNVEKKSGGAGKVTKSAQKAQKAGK

T7: EVL 1-130 WH1 (domain begin residue: 1, domain end residue: 130), Q9UI08
T7 chain: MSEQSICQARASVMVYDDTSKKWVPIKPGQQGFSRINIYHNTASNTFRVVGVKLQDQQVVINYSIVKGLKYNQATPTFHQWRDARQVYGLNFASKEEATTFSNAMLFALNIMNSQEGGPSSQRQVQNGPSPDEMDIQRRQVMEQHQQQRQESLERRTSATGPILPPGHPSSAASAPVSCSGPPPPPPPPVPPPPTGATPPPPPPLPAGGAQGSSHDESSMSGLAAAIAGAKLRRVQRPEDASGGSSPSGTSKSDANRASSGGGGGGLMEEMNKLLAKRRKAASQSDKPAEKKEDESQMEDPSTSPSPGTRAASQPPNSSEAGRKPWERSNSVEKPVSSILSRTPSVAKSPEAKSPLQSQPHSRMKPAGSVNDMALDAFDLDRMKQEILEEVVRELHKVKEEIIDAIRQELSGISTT

T8: SPRED1 13-131 WH1 (domain begin residue: 13, domain end residue: 131), Q7Z699
T8 chain: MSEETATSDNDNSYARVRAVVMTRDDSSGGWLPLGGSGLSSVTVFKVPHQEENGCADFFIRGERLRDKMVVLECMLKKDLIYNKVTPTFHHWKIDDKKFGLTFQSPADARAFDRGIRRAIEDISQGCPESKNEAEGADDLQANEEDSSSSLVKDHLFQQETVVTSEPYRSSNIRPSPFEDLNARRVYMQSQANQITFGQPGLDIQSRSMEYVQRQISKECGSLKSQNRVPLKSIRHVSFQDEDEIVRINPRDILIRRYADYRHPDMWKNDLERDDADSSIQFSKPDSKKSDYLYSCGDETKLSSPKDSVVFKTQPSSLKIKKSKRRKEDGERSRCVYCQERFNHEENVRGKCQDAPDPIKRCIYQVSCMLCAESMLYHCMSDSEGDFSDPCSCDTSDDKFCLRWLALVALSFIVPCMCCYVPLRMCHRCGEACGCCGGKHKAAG

T9: ESR2 263-500 Hormone_recep (domain begin residue: 263, domain end residue: 500), Q92731
T9 chain: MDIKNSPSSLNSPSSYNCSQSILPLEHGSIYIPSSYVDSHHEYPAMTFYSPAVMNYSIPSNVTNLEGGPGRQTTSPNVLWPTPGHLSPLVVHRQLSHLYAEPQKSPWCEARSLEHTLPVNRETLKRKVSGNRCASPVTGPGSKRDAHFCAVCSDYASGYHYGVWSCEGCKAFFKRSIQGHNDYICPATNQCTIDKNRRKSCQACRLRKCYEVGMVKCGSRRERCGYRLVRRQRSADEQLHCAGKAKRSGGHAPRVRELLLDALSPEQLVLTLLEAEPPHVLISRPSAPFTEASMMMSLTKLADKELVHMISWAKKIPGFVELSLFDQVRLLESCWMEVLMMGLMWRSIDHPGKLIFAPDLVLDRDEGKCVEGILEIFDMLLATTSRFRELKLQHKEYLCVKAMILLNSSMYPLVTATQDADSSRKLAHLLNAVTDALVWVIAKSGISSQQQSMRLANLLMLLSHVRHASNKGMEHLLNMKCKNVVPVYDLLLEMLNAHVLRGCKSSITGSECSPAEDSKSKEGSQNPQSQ


Target: T1, DYNLL2 1-89 Dynein_light (domain begin …
Assay: phage ELISA signal ratio (GST-PRM binding over GST background); higher = stronger binding of peptide-phage to the PRM
Summary of the method: (§1)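 Each value is the phage ELISA signal on the glutathione S-transferase (GST)-domain fusion divided by the signal on GST alone. Human peptide recognition domains were expressed in 96-well plates, fused to the C-terminus of GST, and selected against an M13 phage library carrying randomized, cysteine-free, glycine-flanked hexadecapeptides on the gene-8 major coat protein. After five selection rounds, approximately 48 individual clones from rounds 4 and 5 were tested by phage ELISA, and positive clones were sequenced.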
TMTPWDWPIYQGESEH was tested, and the “phage ELISA signal ratio” value was 25.7.
For VQTIGTWEWDHVPVEV, the “phage ELISA signal ratio” value was 41.
ETQTPEWMGWLMESAI was tested, and the “phage ELISA signal ratio” value was 34.3.
In the case of VDQASQTWVWWAGQAY, the “phage ELISA signal ratio” value is reported as 35.9.
In the case of WTQTMNNITPWIEGIA, the “phage ELISA signal ratio” value is reported as 26.2.
For TQTLILDMDNMKFMTT, the “phage ELISA signal ratio” value was 36.6.
For TQVWPDDWWALGNYYE, the “phage ELISA signal ratio” value was 32.
For VQTEAWWPLQTPAWMV, the “phage ELISA signal ratio” value was 19.7.

Target: T2, FKBP3 109-224 FKBP_C (domain begin …
Assay: as above
Summary of the method: as §1
In the case of KGVFLPEIEWKQGYDQ, the “phage ELISA signal ratio” value is reported as 11.9.
EEWKPHPEEGMGVFLV was tested, and the “phage ELISA signal ratio” value was 13.
QQGIGVFQDWFNHGLI was tested, and the “phage ELISA signal ratio” value was 9.64.
VGVYSLQDEPQKRVVV was tested, and the “phage ELISA signal ratio” value was 6.15.

Each binder was assayed against EIF2S1 9-93 S1 (domain begin residue: 9, domain end residue: 93), P05198 in the same assay as above.
Chain of EIF2S1 9-93 S1 (domain begin residue: 9, domain end residue: 93), P05198 (P05198 whole entry): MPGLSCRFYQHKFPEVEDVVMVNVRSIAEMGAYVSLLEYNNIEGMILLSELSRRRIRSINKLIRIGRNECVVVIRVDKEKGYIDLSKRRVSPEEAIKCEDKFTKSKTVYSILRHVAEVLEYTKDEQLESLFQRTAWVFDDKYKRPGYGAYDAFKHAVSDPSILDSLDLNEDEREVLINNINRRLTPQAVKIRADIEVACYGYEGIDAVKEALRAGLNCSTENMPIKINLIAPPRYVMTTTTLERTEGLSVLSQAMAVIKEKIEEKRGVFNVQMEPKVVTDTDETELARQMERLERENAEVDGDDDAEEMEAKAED
Summary of the method: as §1
With EYTNWYWLGYLPETVM the “phage ELISA signal ratio” value was 14.6.
With SSGSSTRPMRVTRAPT the “phage ELISA signal ratio” value was 4.01.

Target: T3, ESRRG 219-458 Hormone_recep (domain …
Assay: as above
Summary of the method: as §1
In the case of TNPPAEHMSRLHWELT, the “phage ELISA signal ratio” value is reported as 18.2.
In the case of EHIQGHAPLLWEVLHS, the “phage ELISA signal ratio” value is reported as 10.8.
VHRDYQLGHEWLVFIN was tested, and the “phage ELISA signal ratio” value was 13.1.

The binders below were run against PCMT1 1-227 PCMT (domain begin residue: 1, domain end residue: 227), P22061 in the same assay as above.
Chain of PCMT1 1-227 PCMT (domain begin residue: 1, domain end residue: 227), P22061 (P22061 whole entry): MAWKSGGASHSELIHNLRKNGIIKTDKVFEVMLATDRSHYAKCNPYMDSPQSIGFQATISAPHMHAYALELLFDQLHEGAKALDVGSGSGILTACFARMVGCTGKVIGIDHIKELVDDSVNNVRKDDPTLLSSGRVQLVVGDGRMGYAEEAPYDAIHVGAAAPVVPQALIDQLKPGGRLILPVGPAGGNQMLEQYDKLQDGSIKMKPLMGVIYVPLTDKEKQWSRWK
Summary of the method: as §1
TNPPAEHMSRLHWELT was tested, and the “phage ELISA signal ratio” value was 18.2.
With EHIQGHAPLLWEVLHS the “phage ELISA signal ratio” value was 10.8.
In the case of VHRDYQLGHEWLVFIN, the “phage ELISA signal ratio” value is reported as 13.1.

Target: T4, ESRRA 179-423 Hormone_recep (domain …
Assay: as above
Summary of the method: as §1
For VQWQDQYPTFYAEMSK, the “phage ELISA signal ratio” value was 8.22.
With SQQWSTHYPTFFELML the “phage ELISA signal ratio” value was 3.25.
With EFNQWFADHWQQWHYE the “phage ELISA signal ratio” value was 3.76.

Target: T5, ENAH 9-116 WH1 (domain begin residue: …
Assay: as above
Summary of the method: as §1
WEGNQWEWPPAYMELM was tested, and the “phage ELISA signal ratio” value was 7.2.

Target: T6, EEF1A2 240-332 GTP_EFTU_D2 (domain …
Assay: as above
Summary of the method: as §1
For SDHTHWQLIQWDGWML, the “phage ELISA signal ratio” value was 11.6.
For HWWQDNQGYVWFQVEQ, the “phage ELISA signal ratio” value was 5.34.

Target: T7, EVL 1-130 WH1 (domain begin residue: 1, …
Assay: as above
Summary of the method: as §1
For GIGFEWVHDGWWPMWT, the “phage ELISA signal ratio” value was 13.8.

These binders were tested against EGFR 334-495 Recep_L_domain (domain begin residue: 334, domain end residue: 495), P00533 in the same assay as above.
Summary of the method: as §1
For EFFIPKEFYWDRVQDV, the “phage ELISA signal ratio” value was 26.6.

Target: T8, SPRED1 13-131 WH1 (domain begin …
Assay: as above
Summary of the method: as §1
For EFNQWFADHWQQWHYE, the “phage ELISA signal ratio” value was 5.28.

Target: T9, ESR2 263-500 Hormone_recep (domain …
Assay: as above
Summary of the method: as §1
EERTWSFEEWLWMPAM was tested, and the “phage ELISA signal ratio” value was 26.6.

These binders were tested against EIF4A1 29-237 DEAD (domain begin residue: 29, domain end residue: 237), P60842 in the same assay as above.
Chain of EIF4A1 29-237 DEAD (domain begin residue: 29, domain end residue: 237), P60842 (P60842 whole entry): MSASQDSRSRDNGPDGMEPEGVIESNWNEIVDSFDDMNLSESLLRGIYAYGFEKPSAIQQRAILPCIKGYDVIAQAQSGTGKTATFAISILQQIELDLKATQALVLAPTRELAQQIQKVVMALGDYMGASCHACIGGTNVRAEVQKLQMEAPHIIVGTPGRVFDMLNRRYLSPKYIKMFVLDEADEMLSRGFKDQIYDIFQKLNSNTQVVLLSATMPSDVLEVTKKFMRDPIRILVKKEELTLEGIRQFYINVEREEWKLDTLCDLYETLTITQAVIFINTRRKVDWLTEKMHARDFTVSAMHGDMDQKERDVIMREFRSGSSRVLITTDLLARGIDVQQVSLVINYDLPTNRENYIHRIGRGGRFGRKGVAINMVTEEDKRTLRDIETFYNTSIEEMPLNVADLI
Summary of the method: as §1
EMPQYMMTWYYEPDST was tested, and the “phage ELISA signal ratio” value was 5.95.
